About 4,200 (1.2%) of roughly 360,000 compounds were called active.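 Rule for the calls: active = mean replicate inhibition at least 60% with every replicate also reaching 60%; inconclusive = only one of the two criteria is met; inactive = mean below 60% and not all replicates reaching 60%.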 Many of the other results were omitted from the sample, so actives are more common in it than they were.
Test: PAX8 transcriptional activity inhibition in RMG-I – RMG-I cells, luciferase, single concentration, primary screen (AID 652154);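 note: luciferase light reporting Pax8 driven TPO promoter activity; plate controls were median of neutral control wells for no effect and mitoxantrone controls for full effect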
Conditions: RMG-I TPO-luciferase reporter, SteadyGlo, 24 h; at 12.6 µM; stronger effect = higher value

inhibition, inactive:
O=C(CCc1ccc(O)cc1)NN=Cc1cc(Br)ccc1O 5.02%
CCC(=O)N(C)C[C@H]1[C@H](c2ccc(C3=CCCCC3)cc2)[C@@H](CO)N1C(C)=O -0.343%
C[C@H](CO)N1C[C@H](C)[C@H](CN(C)C(=O)CCN(C)C)OCc2ccccc2-c2c(n(C)c3ccccc23)C1=O -16%
CN1CCN(C(=O)C[C@@H]2CC[C@@H]3[C@H](COC[C@@H](O)CN3Cc3cccc(F)c3)O2)CC1 -11.1%
O=C(c1ccccc1)N1CCN(c2cc(-c3ccccc3)nc3cc(-c4cccc(Cl)c4)nn23)CC1 40.2%
CCCCC(O)(CCCC)C(=O)NN(C(=O)CCl)c1ccccc1 -1.33%
CCCCCCCCN1C(=O)[C@@H](CC(=O)NCc2ccccc2)C[C@@]2(C(=O)OC)C1=C[C@H](C(C)(C)C)O[C@@H]2C 19.6%
Cc1ccc(C)c(S(=O)(=O)N2CCN(CC(=O)Nc3ccc([N+](=O)[O-])cc3)CC2)c1 6.46%
O=C(N[C@@H]1CC[C@@H](CCNS(=O)(=O)c2ccccc2Cl)O[C@@H]1CO)c1ccccc1 -1.25%
Cc1ccc(-c2ccc3c(c2)O[C@H](CN(C)C(=O)CC2CC2)[C@@H](C)CN([C@H](C)CO)S3(=O)=O)cc1 11.8%
C[C@@H](O)C#Cc1ccc2c(c1)O[C@@H](CN(C)C)[C@@H](C)CN([C@@H](C)CO)S2(=O)=O -0.827%
COc1cccc(-c2ccc([C@@H]3[C@@H](C#N)N(C(=O)c4ccccn4)[C@H]3CO)cc2)c1 -20.8%
Cc1ccc(OCC(=O)Nc2ccc(N3CCN(C(=O)c4ccco4)CC3)cc2)c(C)c1 7.91%
Cc1onc(NC(=O)c2ccc([N+](=O)[O-])o2)c1Br 12.3%
C[C@@H]1CCCCO[C@@H](CN(C)CC2CC2)[C@H](C)CN([C@H](C)CO)C(=O)c2cc(NS(=O)(=O)c3ccccc3)ccc2O1 3.85%
C[C@@H]1CCCCO[C@@H](CN(C)Cc2ccc(C(=O)O)cc2)[C@@H](C)CN([C@@H](C)CO)C(=O)c2cc(NC(=O)Nc3ccc(C(F)(F)F)cc3)ccc2O1 -6.61%
O=C(c1cccnc1)N1CC[C@H]2[C@H](CO)Nc3ccc(-c4ccc(F)cc4)cc3[C@H]21 1.77%
C[C@H](CO)N1C[C@H](C)[C@H](CN(C)Cc2ccncc2)Oc2ccc(NS(=O)(=O)c3ccc(F)cc3)cc2CC1=O 6.06%
C[C@H]1CN([C@@H](C)CO)S(=O)(=O)c2ccc(C#CCN(C)C)cc2O[C@H]1CN(C)C(=O)c1ccccc1F -3.76%
Cc1cccc(-c2ccc([C@@H]3[C@H]4CN(C(=O)c5ccccc5)CC(=O)N4[C@H]3CO)cc2)c1 23.1%
C[C@H](CO)N1C[C@H](C)[C@@H](CN(C)Cc2ccc3c(c2)OCO3)OCCCC[C@H](C)Oc2ccc(NC(=O)Nc3ccc(C(F)(F)F)cc3)cc2C1=O 36.6%
O=C(OCC(=O)N1CCN(C(=O)c2ccco2)CC1)c1c(Cl)cccc1Cl -6.1%
Cc1noc(C)c1S(=O)(=O)Nc1ccc2c(c1)C(=O)N([C@@H](C)CO)C[C@@H](C)[C@@H](CN(C)Cc1ccccc1)OCCCC[C@H](C)O2 27.1%
CNC(=O)C[C@H]1CC[C@H]2[C@H](COc3ccc(NC(=O)c4cc(C)on4)cc3C(=O)N2C)O1 57.2%
C[C@@H]1CN([C@@H](C)CO)C(=O)c2cc(NC(=O)CCN3CCOCC3)ccc2O[C@H]1CN(C)C(=O)NC1CCCCC1 -13.4%
CC(C)NC(=O)Nc1ccc2c(c1)C(=O)N([C@H](C)CO)C[C@H](C)[C@H](CN(C)Cc1ccc(C(=O)O)cc1)OCCCC[C@@H](C)O2 2.34%
COc1ccc(/C(N)=N/OC(=O)Cc2ccccc2)cc1 -143%
Cn1c(=O)n(C)c2cc(C(=O)Nc3ccc(Br)cc3)ccc21 -6.12%
Cn1c(CCN2CCN(c3ccccn3)CC2)nc2cc(NS(=O)(=O)c3ccc(F)cc3)ccc21 50.3%
COc1ccc(NC(=O)Nc2ccc3c(c2)C(=O)N([C@H](C)CO)C[C@@H](C)[C@H](CN(C)Cc2ccc(Cl)c(Cl)c2)OCCCC[C@@H](C)O3)cc1 57.5%
COCC(=O)Nc1ccc2c(c1)OC[C@@H](C)N(C(=O)CC1CC1)C[C@@H](C)[C@@H](OC)CN(C)C2=O -0.715%
O=C(c1cccc(F)c1)N1CCCCN2[C@@H](CO)[C@H](c3ccc(-c4cncnc4)cc3)[C@@H]2C1 2.95%
COc1ccc(/C=C2/CCCc3ccccc3C2=O)cc1 -38.8%
C[C@@H]1CN([C@@H](C)CO)C(=O)Cc2cc(NC(=O)Nc3ccc(C(F)(F)F)cc3)ccc2O[C@H]1CN(C)Cc1ccc(C(=O)O)cc1 -5.6%
CO[C@H]1CN(C)C(=O)c2ccc(NC(=O)Nc3c(C)noc3C)cc2OC[C@@H](C)NC[C@H]1C -5.2%
CCOc1ccc(C(CC(=O)O)n2cnnn2)cc1OC (stereo not drawn) 7.25%
COc1cccc(S(=O)(=O)N2CCCCN3[C@H](CO)[C@H](c4ccc(C#CC5CC5)cc4)[C@H]3C2)c1 12.2%
CC(C)NC(=O)N(C)C[C@H]1OCCCC[C@H](C)Oc2ccc(NS(=O)(=O)c3cccs3)cc2C(=O)N([C@H](C)CO)C[C@@H]1C -10.4%
CC(=O)N1CCCCN2[C@H](CO)[C@H](c3ccc(-c4ccccc4)cc3)[C@@H]2C1 8.11%
COc1ccc(NC(=O)N(C)C[C@@H]2Oc3ccc(NC(=O)CCCN(C)C)cc3CC(=O)N([C@H](C)CO)C[C@H]2C)cc1 2.7%
NS(=O)(=O)c1ccc(CCNC(=O)CN2C(=O)c3ccccc3S2(=O)=O)cc1 0.854%
C/C=C/c1ccc2c(c1)O[C@@H](CN(C)CC1CCOCC1)[C@@H](C)CN([C@H](C)CO)S2(=O)=O -8.71%
COc1ccccc1-c1ccc2c(c1)O[C@H](CN(C)C(=O)c1cccnc1)[C@H](C)CN([C@@H](C)CO)S2(=O)=O -1.96%
CC(C)c1cc(N=O)cc(C(C)C)c1O 1.72%
CO[C@@H]1CN(C)C(=O)c2ccc(NC(=O)C3CCC3)cc2OC[C@H](C)N(C(=O)CN(C)C)C[C@H]1C -10.4%
CCOc1ccc(/C=C/C(=O)N(CC)CC(=O)NCc2cccs2)cc1OC 10.8%
CC(C)C#Cc1ccc2c(c1)O[C@@H](CN(C)C(=O)Nc1ccccc1)[C@H](C)CN([C@H](C)CO)S2(=O)=O 15.8%
Cc1ccc(C(=O)OC(C)CN2CCOCC2)cc1 (stereo not drawn) -27.6%
CCCN1[C@H](C(=O)N2CCCCC2)[C@@H](CO)[C@@H]2Cn3c(ccc(-c4ccccc4F)c3=O)[C@@H]21 -10.5%
COc1cccc(S(=O)(=O)N[C@@H]2CC[C@H](CCNC(=O)Cc3ccncc3)O[C@@H]2CO)c1 -23.7%
CC(=O)c1ccc(S(=O)(=O)N2CCC(Oc3ccc(-n4cnnn4)cc3)CC2)cc1 -37.6%
CC(=O)c1ccc(S(=O)(=O)N2CCC3(CC2)OCCO3)cc1 -17.6%
COc1ccc(S(=O)(=O)Nc2ccc3c(c2)C(=O)N([C@H](C)CO)C[C@H](C)[C@H](CN(C)S(=O)(=O)c2ccc(Cl)cc2)O3)cc1 -6.19%
CC(C)C#Cc1ccc2c(c1)O[C@@H](CN(C)Cc1ccncc1)[C@@H](C)CN([C@@H](C)CO)S2(=O)=O -12.5%
COc1ccc(-c2ccc([C@@H]3[C@@H](CO)N4C(=O)CN(Cc5ccccc5)C[C@@H]34)cc2)cc1 -17%
COc1ccc([Si](C)(C)[C@@H]2[C@@H](CCO)O[C@]3(C(=O)N(Cc4cccc(N5CCCCC5=O)c4)c4ccccc43)[C@H]2C)cc1 3.33%
O=C(CC1CC1)N1[C@@H]2CN(S(=O)(=O)c3ccccc3F)c3ccccc3[C@@H]2[C@@H]1CO -3.48%
O=C(C1=C[C@@H](c2ccccc2)C[C@@H](OCCCCO)O1)N1CCN(Cc2ccccc2)CC1 2.95%

inhibition, active:
C[C@H]1CCCCO[C@@H](CN(C)Cc2ccc(C(F)(F)F)cc2)[C@@H](C)CN([C@@H](C)CO)C(=O)c2cc(NC(=O)Nc3ccccc3)ccc2O1 67.9%
C[C@@H]1CCCCO[C@H](CN(C)CC2CCCCC2)[C@H](C)CN([C@H](C)CO)C(=O)c2cc(NC(=O)Nc3ccc(F)cc3)ccc2O1 69.8%
C[C@@H]1CCCCO[C@H](CN(C)C(=O)NC2CCCCC2)[C@H](C)CN([C@H](C)CO)C(=O)c2cc(NC(=O)Nc3ccc(F)cc3)ccc2O1 70.7%
COc1ccc(NC(=O)Nc2ccc3c(c2)C(=O)N([C@@H](C)CO)C[C@H](C)[C@H](CN(C)Cc2ccc(C(F)(F)F)cc2)OCCCC[C@H](C)O3)cc1 71.6%
Cc1cccc(CS(=O)(=O)c2ncc(Cl)c(C(=O)Nc3ccc(F)cc3)n2)c1 96.3%
COc1ccc(S(=O)(=O)Nc2ccc3c(c2)C(=O)N([C@@H](C)CO)C[C@H](C)[C@@H](CN(C)S(=O)(=O)c2ccc(F)cc2)OCCCC[C@H](C)O3)cc1 68.7%
C[C@@H]1CN([C@@H](C)CO)S(=O)(=O)c2ccc(C#Cc3ccccc3F)cc2O[C@H]1CN(C)C(=O)c1ccc2c(c1)OCO2 101%
Cc1ccc(C)c(OCC(=O)N2CCN(C(=O)c3ccco3)CC2)c1 64.3%
CCOc1cc(C(=O)N2CCc3cc(OC)c(OC)cc3C2)ccc1OC(F)F 86.2%
CN(C(=O)CCN1C(=O)/C(=C/c2ccccc2F)SC1=S)C1CCS(=O)(=O)C1 (stereo not drawn) 74.1%
C[C@H]1CN([C@@H](C)CO)C(=O)c2cccc(NC(=O)Nc3ccc(C(F)(F)F)cc3)c2O[C@H]1CN(C)C(=O)NC1CCCCC1 92.2%
C[C@H](CO)N1C[C@H](C)[C@@H](CN(C)Cc2ccc(Oc3ccccc3)cc2)Oc2ccc(NS(=O)(=O)c3ccc(F)cc3)cc2CC1=O 78.6%
O=C1/C(=C\c2ccc([N+](=O)[O-])cc2)CS(=O)(=O)C/C1=C/c1ccc([N+](=O)[O-])cc1 122%
CC(=O)c1ccc(S(=O)(=O)N2CCN(C(=O)/C=C/c3ccc4ccccc4n3)CC2)cc1 79.4%
COc1ccc([Si](C)(C)[C@@H]2[C@@H](CCO)O[C@]3(C(=O)N(Cc4ccccc4)c4ccc(N5CCC5=O)cc43)[C@H]2C)cc1 101%

Reference: PubChem BioAssay AID652154 (Broad Institute, 2013)
